Experimental findings from PubChem BioAssay AID493194 (Broad Institute, 2011) are described below.

Results with a measured potency or affinity are listed apart. Results filed as inconclusive are left out. Unmarked numbers belong to inactive results.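 Rule for the calls: active = a valid curve of falling signal whose half-effect concentration is at most ten times the top tested dose; inconclusive = flat curve at 30 to 70% inhibition, or poor fit; inactive = signal rise, flat within 30%, or potency beyond limit.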

In this assay the target is Scavenger receptor class B member 1 (Mus musculus) (UniProt Q61009). The experiment in a line: mouse SR-BI DiI-HDL uptake blockers – ldlA[mSR-BI] cells, fluorescence, cherry pick, dose response (AID 493194).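 Note: CHO cells lacking LDL receptor and overexpressing mouse SR-BI; cellular uptake of fluorescently labeled HDL measured as cell fluorescence; 0% = median of neutral control wells and -100% = median of positive control wells.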 The note with it: CHO ldlA[mSR-BI] DiI-HDL uptake fluorescence, 3 h; series mostly up to 35 µM; activity change, negative = inhibition: at the top concentration.
Sequence of Scavenger receptor class B member 1 (Mus musculus) (Q61009 whole entry, looked up): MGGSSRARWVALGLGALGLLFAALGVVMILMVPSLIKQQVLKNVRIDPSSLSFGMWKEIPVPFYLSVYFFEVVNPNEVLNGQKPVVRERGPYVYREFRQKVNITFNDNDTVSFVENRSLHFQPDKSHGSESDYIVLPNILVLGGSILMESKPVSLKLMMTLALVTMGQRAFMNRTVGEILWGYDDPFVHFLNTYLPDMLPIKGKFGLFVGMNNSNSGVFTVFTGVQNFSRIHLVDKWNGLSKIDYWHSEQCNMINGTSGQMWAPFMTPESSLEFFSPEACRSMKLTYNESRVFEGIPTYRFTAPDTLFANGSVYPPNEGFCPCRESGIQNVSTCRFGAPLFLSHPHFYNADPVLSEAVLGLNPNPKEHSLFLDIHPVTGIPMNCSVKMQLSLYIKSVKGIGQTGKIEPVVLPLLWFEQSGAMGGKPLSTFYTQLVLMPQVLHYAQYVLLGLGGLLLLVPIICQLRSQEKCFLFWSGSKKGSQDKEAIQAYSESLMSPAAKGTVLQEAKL
Turning to `Cc1ccc(-n2nc(C)c3c(C(=O)OCC(=O)N(C)C4CCS(=O)(=O)C4)cc(-c4ccccc4)nc32)cc1` (stereo not drawn), the “activity change, negative = inhibition” value is -0.532%.

As to `CCOC(=O)C(C)(C)Sc1nc2c(cnn2-c2ccc(F)cc2)c(=O)[nH]1`, the “activity change, negative = inhibition” value was -12.7%.

Turning to `Cc1ccc2nc3c(c(C(=O)OCC(=O)N(C)C4CCS(=O)(=O)C4)c2c1)CCCC3` (stereo not drawn), the “activity change, negative = inhibition” value was 43.9%.

As to `COc1cc2c(cc1OC)-c1cc(OCc3ccccc3Cl)nc(=O)n1CC2`, the “activity change, negative = inhibition” value was 3.79%.

For `COc1ccc(CCNC(=O)CCC(=O)N2CC(C)Oc3ccc(Cl)cc32)cc1OC` (stereo not drawn), the “activity change, negative = inhibition” value is -10.9%.

Regarding `O=C(Nc1cccc(-c2cn3c(n2)SCC3)c1)c1ccc2ccccc2n1`, the “activity change, negative = inhibition” value is 47.3%.

`O=C1C2CCCN2C(=O)N1CCCN1CCN(c2ccc([N+](=O)[O-])cc2)CC1` (stereo not drawn): the “activity change, negative = inhibition” value is 8.25%.

Take `CSc1ccccc1OCc1cc(C(=O)N(C)Cc2c(C)n[nH]c2C)no1`: the “activity change, negative = inhibition” value was -51.2%.

Regarding `Cc1cc2oc(=O)cc(-c3ccccc3)c2c(C)c1-c1ccc(C(F)(F)F)cc1`, the “activity change, negative = inhibition” value is -5.41%.

Take `CCOC(=O)c1cccc(NC(=O)Nc2cc(OC)ccc2OC)c1`: the “activity change, negative = inhibition” value is -21.1%.

In the case of `Cc1cccc(NC(=O)C2(C)CC3c4ccccc4C2c2ccccc23)c1C` (stereo not drawn), the “activity change, negative = inhibition” value is 29.8%.

For the molecule `Cc1cccc(N2CCN(C(=O)Cn3cccc3C(=O)c3ccccc3)CC2)c1C`, the “activity change, negative = inhibition” value was -20.2%.

In the case of `CCNC(=O)c1c(NC(=O)c2cc(-c3cc(C)cc(C)c3O)n[nH]2)sc2c1CCCC2`, the “activity change, negative = inhibition” value was -29.5%.

With `COc1ccc(NC(=O)Nc2nnc(-c3ccccc3SCc3ccccc3)s2)cc1`, the “activity change, negative = inhibition” value was 56.2%.

On to `Cc1ccc(F)cc1NC(=O)C1C2CCC(O2)C1C(=O)O` (stereo not drawn), for which the “activity change, negative = inhibition” value is 42.3%.

On to `O=C(Nc1cccc(Cl)c1)Nc1sccc1-c1nc2ccccc2s1`, for which the “activity change, negative = inhibition” value is -30.2%.

As for `Cc1ccccc1NC(=O)N(CCc1nc2ccccc2[nH]1)Cc1ccccc1`, the “activity change, negative = inhibition” value was -0.001%.

`CS(=O)(=O)N1CCc2cc(-c3csc(NC(=O)Cc4ccccc4)n3)ccc21`: the “activity change, negative = inhibition” value was 13%.

Consider `Cc1ccc(OCC(=O)NNC(=O)C2CCN(c3ncnc4sc(C)c(C)c34)CC2)cc1`, for which the “activity change, negative = inhibition” value was -32.4%.

For `CCOCCOC(=O)c1[nH]c2c(c1C)C(=O)CC(c1cccs1)C2` (stereo not drawn), the “activity change, negative = inhibition” value is -16.7%.

For `CN(Cc1ccc(OC(F)F)cc1)C(=O)c1ccccc1Sc1ccccc1C#N`, the “activity change, negative = inhibition” value was 38.7%.

Consider `O=C(NNC(=O)c1ccccc1O)c1ccc(S(=O)(=O)Nc2ccccc2)cc1`, for which the “activity change, negative = inhibition” value was -1.35%.

`COc1ccc(-c2nc(-c3ccc(O)cc3O)cs2)cc1OC`: the “activity change, negative = inhibition” value was -21.4%.

On to `CC(C)c1ccc(NC(=O)c2sccc2-n2cccc2)cc1`, for which the “activity change, negative = inhibition” value is 5.41%.

For `O=C(N[C@@H]1C/C=C\C[C@H](CC(=O)N(CCO)Cc2ccccc2)C(=O)NC[C@@H](c2ccccc2)OC1=O)OCC1c2ccccc2-c2ccccc21`, the “activity change, negative = inhibition” value is 17.1%.

`COc1ccc(C2c3sc(=O)[nH]c3SC3C4CCC(C4)C23)cc1OC` (stereo not drawn): the “activity change, negative = inhibition” value was -8.15%.

In the case of `O=C(NC1CC1)c1ccc(CN(c2ccccc2)S(=O)(=O)c2ccccc2)cc1`, the “activity change, negative = inhibition” value is -29.2%.

Regarding `COCCCN(C(=O)c1ccco1)c1nc(-c2ccc(OC)cc2)cs1`, the “activity change, negative = inhibition” value is -38.4%.

Consider `COc1ccc(-c2nnn(CC(=O)N(C3CCCCC3)C(C)C(=O)NC3CCCC3)n2)cc1OC` (stereo not drawn), for which the “activity change, negative = inhibition” value was -13.8%.

As for `CCOC(=O)Nc1nc(-c2ccccc2)c(C(=O)c2ccccc2)s1`, the “activity change, negative = inhibition” value is -13.9%.

`N#Cc1ccc(Nc2nc(-c3ccc(O)cc3O)cs2)cc1C(F)(F)F`: the “activity change, negative = inhibition” value was 5.41%.

As for `O=C(Nc1ncc(Cc2cccc(C(F)(F)F)c2)s1)c1ccc(-c2cccc([N+](=O)[O-])c2)o1`, the “activity change, negative = inhibition” value was -9.44%.

Consider `Cc1ccc(C(=O)COc2cc(O)c3c(=O)cc(-c4ccccc4)oc3c2)cc1`, for which the “activity change, negative = inhibition” value was 5.32%.

Take `CN(C(=O)COC(=O)c1c2c(nc3ccccc13)/C(=C/c1cccc([N+](=O)[O-])c1)CCC2)C1CCS(=O)(=O)C1` (stereo not drawn): the “activity change, negative = inhibition” value is -8.72%.

With `O=C(Nc1ccccc1F)c1ccc2c(c1)CCN2S(=O)(=O)c1ccccc1`, the “activity change, negative = inhibition” value is -8.1%.

In the case of `Cc1cc(C(=O)COC(=O)c2ccc(Cl)c(S(N)(=O)=O)c2)c(C)n1C1CC1`, the “activity change, negative = inhibition” value was -28.6%.

Take `CCOC(=O)C1CCCN(C(=O)c2cc(COc3ccc(C)nc3)on2)C1` (stereo not drawn): the “activity change, negative = inhibition” value was 56.5%.

Consider `COc1ccc(C(=O)CSc2nnc(CNC(=O)c3ccc(S(=O)(=O)N(C)C)cc3)o2)cc1`, for which the “activity change, negative = inhibition” value is -22.2%.
